From PubChem BioAssay AID504332 (National Center for Advancing Translational Sciences (NCATS), 2011)
Hit rate of the full screen: of about 350,000 compounds, about 31,000 (8.9%) were called active. Not shown: some 15% with an inconclusive outcome. The sample as a whole holds a higher share of actives than the screen did. Unmarked numbers belong to inactive results. Calls come from the whole dose curve; as a rule, active = well fitted inhibition curve with a large enough effect; inconclusive = small, poorly fitted or top-dose-only effect; inactive = no such curve, though single readings can be large or run the other way.

What follows are molecules tested against Histone-lysine N-methyltransferase EHMT2 (Homo sapiens) (UniProt Q96KQ7) (assay: qHTS Assay for Inhibitors of Histone Lysine Methyltransferase G9a). Settings: G9a H3K9 monomethylation, AlphaScreen, 2 h; series mostly up to 59 µM; activity, negative = inhibition: at the top concentration.
Histone-lysine N-methyltransferase EHMT2 (Homo sapiens), sequence (Q96KQ7 913-1193 limits assumed): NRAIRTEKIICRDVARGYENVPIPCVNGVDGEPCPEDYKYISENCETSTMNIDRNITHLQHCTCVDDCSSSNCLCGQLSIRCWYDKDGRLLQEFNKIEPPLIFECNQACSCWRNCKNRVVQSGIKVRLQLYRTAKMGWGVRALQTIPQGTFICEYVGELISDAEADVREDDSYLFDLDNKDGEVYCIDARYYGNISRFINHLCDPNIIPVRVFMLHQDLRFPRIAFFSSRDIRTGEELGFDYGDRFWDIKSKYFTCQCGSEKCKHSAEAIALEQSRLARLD
Procedure, shortened: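 Compounds were preincubated with 20 nM G9a for 15 min, after which biotinylated H3K9 peptide (500 nM) and SAM (20 uM) started a 2 h room-temperature reaction. Monomethylated product was quantified by antibody-based AlphaScreen chemiluminescence.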
% is set by controls: 0 for no effect and ±100 for the full control effect; potency is the fitted concentration of half-maximal effect.
Note: nearly all actives have a fitted effect of over 75% in size.

Going from `CCOc1ncccc1C(=O)OCC(=O)Nc1cccc(S(=O)(=O)N2CCCCCC2)c1` to `CCN(C(=O)COC(=O)C1CCN(S(=O)(=O)c2ccc(C)c(C)c2)CC1)C1CCS(=O)(=O)C1` (centres undefined), the activity, negative = inhibition rises from -1.01% [at 2.33 µM] to 7.98% [at 2.33 µM].

First: O=C(NCCc1c[nH]c2ccccc12)c1cccc(Br)c1
Second: COC(=O)c1cc(-c2cccs2)nc2ccccc12
The activity, negative = inhibition of the first is lower: 0.2% [at 2.33 µM] for the first, 17% [at 2.33 µM] for the second.

First: O=C(O[C@H]1[C@H](Cc2ccccc2)NS(=O)(=O)[C@H]2C[C@@H]3C=C[C@]12O3)c1ccc([N+](=O)[O-])cc1
Second: Brc1ccc(CN2CC[C@H]3C=CCc4cccc(c43)C2)cc1
The activity, negative = inhibition of the first is lower: -6.93% [at 2.33 µM] for the first, 12.2% [at 2.33 µM] for the second.

First: C#CCOCCOCCOCCNc1nc(N2CCN(C(=O)Cn3cc(CCCCN)nn3)CC2)nc(N2CCN(C(=O)[C@H](CCCCN)n3cc(CCC(=O)O)nn3)CC2)n1
Second: C#CCOCCOCCOCCNc1nc(N2CCN(C(=O)[C@H](CCCCN)n3cc(CCC(=O)O)nn3)CC2)nc(N2CCN(C(=O)[C@H](CCCCN)n3cc(CC(C)O)nn3)CC2)n1 (some centres undefined)
The activity, negative = inhibition of the first is higher: 5.8% [at 2.33 µM] for the first, -23.5% [at 2.33 µM] for the second.

Compared with `C#CCOCCOCCOCCNc1nc(N2CCN(C(=O)CCCCCCCCCCNC(=O)[C@H]([C@@H](C)CC)n3cc(CCCCN=C(N)N)nn3)CC2)nc(N2CCN(C(=O)CCCCCCCCCCNC(=O)[C@H](CO)n3cc(CCCSC)nn3)CC2)n1`, `C#CCOCCOCCOCCNc1nc(N2CCN(C(=O)CCCCCCCCCCNC(=O)[C@H](CCCCN)n3cc(C)nn3)CC2)nc(N2CCN(C(=O)CCCCCCCCCCNC(=O)[C@H](CO)n3cc(CCCSC)nn3)CC2)n1` is lower in activity, negative = inhibition: 10.6% [at 2.33 µM] for the first, -8.81% [at 2.33 µM] for the second.

Work on `CCC(C)CCN1CCN=C1N(C)C` (centres undefined) yielded an activity, negative = inhibition of 2.04% [at 2.33 µM].

Compared with `CN1/C(=C\C(=O)c2oc3ccccc3c2N)C(C)(C)c2ccccc21`, `CC(C)Nc1nnc(SCC(=O)/C=C2\N(C)c3ccccc3C2(C)C)s1` is higher in “activity, negative = inhibition” value: -56.3% for the first, -11.2% for the second.

First: CCN(CCCNC(=O)c1cc2c(=O)n(CC)c3ccccc3c2s1)Cc1ccccc1
Second: O=c1c2ccccc2n(Cc2cccc(Cl)c2)c(=O)n1Cc1ccccc1
The “activity, negative = inhibition” value of the first is lower: 2.01% for the first, 3.21% for the second.

First: CCCN1C(=O)C(O)(CC(=O)c2ccc(CC)cc2)c2cc(Br)ccc21 (centres undefined)
Second: CCc1ccc(NC(=O)CCS(=O)(=O)c2cc3c(cc2Cl)NC(=O)CO3)cc1
The “activity, negative = inhibition” value of the first is higher: 8.12% for the first, -7.38% for the second.

First: COc1ccc(NC(=O)CSc2nc3ccccc3n2CC(=O)N2CCCCC2C)cc1 (centres undefined)
Second: COc1ccc(-c2nc(S(=O)(=O)c3ccccc3)c(N3CCCCC3)o2)cc1
The “activity, negative = inhibition” value of the first is higher: 16.3% for the first, -18.6% for the second.

Compared with `CCOc1ccc(NC(=O)CN(C)C(=O)Cc2sc(C)nc2-c2ccc(F)cc2)cc1OCC`, `COc1ccc(NC(=O)Cn2c(=O)cc(C)c3c(C)nn(-c4cccc(Cl)c4C)c32)cc1OC` is higher in “activity, negative = inhibition” value: -29.9% for the first, -1.25% for the second.

Compared with `CCc1ccc(NC(=O)c2cc(S(=O)(=O)NC3CCCCCC3)ccc2F)cc1`, `Cc1cc(NC(=O)CSc2ncc(C(=O)Nc3ccc(Cl)cc3)c(=O)n2C)no1` is lower in “activity, negative = inhibition” value: 13.9% for the first, 2.93% for the second.

First: COc1cc(C(=O)NCCS(=O)(=O)N2CCN(c3ccccc3)CC2)cc(OC)c1OC
Second: COc1ccccc1CNC(=O)NCc1noc2ccc(C)cc12
The “activity, negative = inhibition” value of the first is lower: -36.6% for the first, 9.85% for the second.

First: Cc1ccccc1CNC(=O)C(=O)NCC(c1cccs1)S(=O)(=O)c1cccs1 (centres undefined)
Second: COc1cccc(CNC(=O)Cc2csc3nc(-c4ccccc4)cn23)c1
The “activity, negative = inhibition” value of the first is lower: 4.09% for the first, 5.25% for the second.

Compared with `CCOC(=O)c1ccc(-c2ccc(/C=C(\C#N)C(=O)Nc3ccc(C)cc3)o2)cc1`, `COC(=O)c1cc2occc2n1Cc1nc(-c2ccc(C)cc2)oc1C` is lower in “activity, negative = inhibition” value: -4.08% for the first, -36.5% for the second.

Compared with `O=C(CCNS(=O)(=O)c1ccc(Br)cc1)NCC1CCCO1` (centres undefined), `CCCCNC(=O)C1CCCN(c2nnc(C)c3c(C)n(-c4ccc(Cl)cc4)nc23)C1` (centres undefined) is lower in “activity, negative = inhibition” value: 5.66% for the first, -11% for the second.

First: CC1CN(C(=O)N2CCC(C(=O)NCc3cccs3)CC2)c2ccccc2O1 (centres undefined)
Second: CCc1sc(C(=O)N2CCN(CC(=O)Nc3cccc(F)c3)CC2)cc1C
The “activity, negative = inhibition” value of the first is lower: 5.28% for the first, 13.2% for the second.

Going from `COc1ccc(-n2c(SC)nc3sc4c(c3c2=O)CCN(C(C)=O)C4)cc1` to `COc1ccc(CNC(=O)CSCc2nc(-c3ccccc3F)oc2C)cc1`, the “activity, negative = inhibition” value falls from 12% to -1.95%.

First: COc1ccc(/C=C/c2nc(C#N)c(NCc3ccc(F)cc3)o2)cc1OC
Second: N#Cc1nc(/C=C/c2ccc(F)cc2)oc1NCc1ccc(F)cc1
The “activity, negative = inhibition” value of the first is lower: -37.4% for the first, -28.7% for the second.

Going from `O=C(Cn1c(=O)n(-c2ccc(F)cc2)c(=O)c2sccc21)Nc1cccc(C(F)(F)F)c1` to `COc1ccc(NC(=O)CSC2=Nc3ccccc3C3=NC(CC(=O)NCc4ccccc4OC)C(=O)N23)cc1Cl` (centres undefined), the “activity, negative = inhibition” value rises from -1.91% to -1.6%.

First: COc1ccc(C2CC(=O)N(Cc3ccccc3C)c3c2c(C)nn3-c2nc(C)cc(C)n2)c(OC)c1 (centres undefined)
Second: Cc1cc(C)c(NC(=O)CCc2c(C)nc3c(c(C)nn3C(C)(C)C)c2C)c(C)c1
The “activity, negative = inhibition” value of the first is lower: -2.3% for the first, -0.258% for the second.

`O=C(Nc1ccc2c(c1)OCO2)c1cc(-c2cccc(Cl)c2)on1` was tested, and the “activity, negative = inhibition” value was -27.1%.

In the case of `CN1CCN(CCC(=O)N/N=C/C=C2\N(C)c3ccccc3C2(C)C)CC1`, the Potency is reported as 31.6 µM (active).
For `COc1ccc(C2OC(=O)CC2C(=O)NC(C)C)cc1` (centres undefined), the Potency was 28.2 µM (active).
For `Cc1cc(C)cc(NC(=S)NCCc2c[nH]c3ccccc23)c1`, the Potency was 39.8 µM (active).
`Cc1ccc(-n2cc(CN(C)Cc3nccn3C)c(-c3cccc(C)c3)n2)cc1` was tested, and the Potency was 39.8 µM (active).
`CC(=O)Nc1ccc(NC(=O)c2ccc3c(c2)C(=O)N(c2ccccc2C)C3=O)cc1` was tested, and the Potency was 39.8 µM (active).
`O=C(Nc1nnc(-c2ccccc2)o1)c1cc(-c2cccs2)nc2ccccc12` was tested, and the Potency was 39.8 µM (active).
For `Cc1ccc(N2C(=O)CC(NCc3ccc4c(c3)OCO4)C2=O)cc1Cl` (centres undefined), the Potency was 39.8 µM (active).
In the case of `CCOc1ccc(NC(=O)CSc2nc3c(c(=O)n2-c2ccccc2OC)SCC3)cc1`, the Potency is reported as 31.6 µM (active).
For `CCOc1ccc(-n2c(SCC(=O)Nc3ccc(OC)cc3)nc3sc4c(c3c2=O)CCN(C)C4)cc1`, the Potency was 39.8 µM (active).
For `COc1ccccc1NC(=O)CSc1nc2sc3c(c2c(=O)n1-c1ccccc1)CCN(C)C3`, the Potency was 39.8 µM (active).
With `O=S(=O)(c1ccccc1)c1nc(Cc2ccccc2)oc1N1CCOCC1` the Potency was 7.08 µM (active).
With `C#CCOCCOCCOCCNc1nc(N2CCN(C(=O)[C@H](C(C)C)n3cc(CCO)nn3)CC2)nc(N2CCN(C(=O)[C@H]([C@@H](C)CC)n3cc(CCCN=C(N)N)nn3)CC2)n1` the Potency was 39.8 µM (active).
`C#CCOCCOCCOCCNc1nc(N2CCN(C(=O)[C@H](C(C)C)n3cc(CCO)nn3)CC2)nc(N2CCN(C(=O)[C@H](C(C)C)n3cc(CCO)nn3)CC2)n1` was tested, and the Potency was 44.7 µM (active).
In the case of `O=C1/C(=C\c2ccsc2)NC(=S)N1c1ccccc1`, the Potency is reported as 50.1 µM (active).
In the case of `Cc1c(C2=CCN(S(=O)(=O)c3ccc(Cl)cc3)CC2)c2ccccc2n1C`, the Potency is reported as 44.7 µM (active).

Going from `CCOC(=O)c1ccc(NC(=O)Cc2cccs2)cc1` to `CCOc1ccc(NC(=O)CSc2nncn2C)cc1`, the “activity, negative = inhibition” value falls from 23% [at 102 µM] to 0.64% [at 102 µM].

Compared with `COc1ccc(N2CC(C(=O)N[C@@H](C)C(=O)N3CCCCC3)CC2=O)cc1` (some centres undefined), `COc1ccc(C(C)NC(=O)C2CCCC2)cc1` (centres undefined) is higher in “activity, negative = inhibition” value: 13.8% [at 102 µM] for the first, 49.3% [at 102 µM] for the second.

First: O=C(NCCc1c[nH]c2ccccc12)c1cc2ccccc2oc1=O
Second: CCCCN(C)CCCNC(=O)c1cc(-c2cccs2)nc2ccccc12
The “activity, negative = inhibition” value of the first is lower: -44.1% [at 102 µM] for the first, -36.5% [at 102 µM] for the second.

Going from `Cc1cccc(-n2cc(CN3CCN(C(=O)c4ncn[nH]4)CC3)c(-c3cccc(F)c3)n2)c1` to `Cc1cccc(N2C(=O)c3ccc(C(=O)Nc4cccc(C(=O)O)c4)cc3C2=O)c1`, the “activity, negative = inhibition” value rises from -37.2% [at 102 µM] to -31.2% [at 102 µM].

Compared with `COc1ccc(-c2[nH]ncc2CN(Cc2nccn2C)C(C)C)cc1F`, `COc1ccc(CNC(=O)COC(=O)c2c(C)nn(-c3ccccc3)c2C)cc1OC` is higher in “activity, negative = inhibition” value: -38.6% [at 102 µM] for the first, 4% [at 102 µM] for the second.

First: O=C(Nc1ccc2c(c1)OCO2)c1ccc(N2C(=O)c3ccccc3C2=O)cc1
Second: Cc1ccc(CC2CC(=O)N(c3ccc4c(c3)OCCO4)C2=O)cc1 (centres undefined)
The “activity, negative = inhibition” value of the first is lower: 7.92% [at 102 µM] for the first, 10.7% [at 102 µM] for the second.

First: CSCCC(NC(=O)COc1ccccc1)C(=O)OCCOc1ccc(F)cc1 (centres undefined)
Second: CC(=O)c1ccccc1OCc1ccc(C(=O)c2ccccc2)cc1
The “activity, negative = inhibition” value of the first is lower: -5.75% [at 102 µM] for the first, 171% [at 102 µM] for the second.

Compared with `CC(=O)c1c(C)[nH]c(C(=O)OCC(=O)Nc2c(C)n(C)n(-c3ccccc3)c2=O)c1C`, `CCOC(=O)c1sc(NC(=O)CSc2nc3c(c(=O)n2-c2ccccc2)SCC3)c(C(=O)OCC)c1C` is higher in “activity, negative = inhibition” value: -2.75% [at 102 µM] for the first, 12.9% [at 102 µM] for the second.

First: O=C(c1ccc(Cn2cc([N+](=O)[O-])cn2)o1)N1CCCC1
Second: COc1ccccc1-n1c(SCC(=O)O)nc2sc3c(c2c1=O)CCC3
The “activity, negative = inhibition” value of the first is higher: 14.9% [at 102 µM] for the first, 0.797% [at 102 µM] for the second.

Going from `CC1(C)Cc2c(sc3nc(SCC(=O)NCc4ccccc4)n(-c4ccccc4)c(=O)c23)CS1` to `CC1=CC(C)(C)NC(=S)N1c1ccccc1`, the “activity, negative = inhibition” value falls from 13.5% [at 102 µM] to 13.4% [at 102 µM].

`COc1ccccc1N1CCN(S(=O)(=O)c2ccc(Cl)cc2)CC1` was tested, and the “activity, negative = inhibition” value was -9.73% [at 102 µM].

Compared with `CC1CCCCN1CC(=O)NCc1ccc2c(c1)OCO2` (centres undefined), `COc1ccc(NC(=O)CC2SC(N3CCCCC3)=NC2=O)cc1OC` (centres undefined) is higher in activity, negative = inhibition: 8.12% [at 12.7 µM] for the first, 29.8% [at 12.7 µM] for the second.

Compared with `CCc1nnc(NC(=O)CSc2nc3c(c(=O)n2-c2ccccc2OC)SCC3)s1`, `O=C1/C(=C/c2coc3ccc(O)cc3c2=O)SC(=S)N1c1ccccc1` is lower in activity, negative = inhibition: -12.8% [at 12.7 µM] for the first, -31.3% [at 12.7 µM] for the second.

Compared with `COc1cccc(-c2nc(S(=O)(=O)c3ccccc3)c(N3CCOCC3)o2)c1`, `O=C(O)c1cccc(S(=O)(=O)N2CC=C(c3ccccc3)CC2)c1` is higher in activity, negative = inhibition: -43% [at 12.7 µM] for the first, 23% [at 12.7 µM] for the second.
